Experimental data from PubChem BioAssay (NCATS).
Activity calls are given as the source filed them. A call without a number means that no potency is given here. Calls follow the shape of the dose curve; as a rule, active = well fitted inhibition curve with a large enough effect; inconclusive = small, poorly fitted or top-dose-only effect; inactive = flat fitted curve, though single readings scatter.

Biological target: ATP-dependent DNA helicase Q1 (Homo sapiens) (UniProt P46063)
Assay: qHTS Validation Assay for Inhibitors of RecQ-Like Dna Helicase 1 (RECQ1) (AID 2353)
Conditions: recombinant RECQ1 helicase DNA unwinding assay; series mostly up to 25.6 µM
Description: Survival of cells and the faithful propagation of the genome depend on elaborate mechanisms of detecting and repairing DNA damage. Treatment of advanced cancer relies on radiation therapy or chemotherapy, which kill cancer cells by causing extensive DNA damage. It is often found, that cancer cells develop resistance to therapy through enhanced activity of DNA repair functions; this has led to an increased interest in developing drugs that interfere with DNA repair, which could sensitize cancer cells to conventional therapy.
This validation qHTS assay pertains to human RECQ1, which is important in resolving abnormal DNA structures formed during replication or homologous recombination. Shutting down the expression of RECQ1 leads to chromosomal instability and higher radiation sensitivity in cultured cells.
The validation assay was a fluorescence quenching based kinetic qHTS for RECQ1 Helicase DNA unwinding. The activity was measured as ATP-dependent separation of a 20-bp DNA duplex extended by 30-nt single-stranded tails (forked duplex). The forked DNA substrate was tagged with rhodamine fluorophore (carboxytetramethyl rhodamine, TAMRA) and BHQ-2 (Black Hole Quencher 2) dark quencher. Strand separation results in an increase in the fluorescence of TAMRA (excitation 525 nm, emission 598 nm). This substrate construct operates in a red-shifted region where very few compound library members have been noted to fluoresce (PubChem AIDs 593 and 594). An additional feature of the assay is the inclusion of 2.5 ug/ml poly (dIdC), to reduce interference by compounds such as DNA intercalators, a major source of false inhibitors.
Opher Gileadi, Structural Genomics Consortium, University of Oxford
Screening Center PI: Austin, C.P.
Screening Center: NIH Chemical Genomics Center [NCGC]
Three uL of reaction buffer (25 mM Tris-HCl (pH 8.0), 5 mM NaCl, 2 mM MgCl2, 1mM DTT, 0.01% Tween- 20, and 2.5 ug/ml poly(dI-dC), including enzyme (50 nM RECQ1T1), were dispensed into a 1536-well Greiner black assay plate via solenoid-valve based nanoliter dispensers. Compounds (23 nl each in columns 5-48) and control (23 nl each in column 2 as dose-response) were transferred via a Kalypsys pintool equipped with a 1536-pin array. The plates were incubated for 15 min at room temperature, and then 1 ul of substrates (200 nM DNA and 2 mM ATP, final concentrations) was added to start the reaction. The plate was transferred into a ViewLux high-throughput CCD imager where the reaction progress was measured in a discontinuous kinetic mode (two reads spaced 2 hours apart, with intermediate room temperature incubation of the covered assay plate) by using standard red-fluorescence optics (excitation filter 525 nm, emission filter 598 nm). Enzyme-free and vehicle (DMSO) controls were included for signal normalization.
Potency is read from the fitted curve at half-maximal effect.

Sequence of ATP-dependent DNA helicase Q1 (Homo sapiens) (P46063 whole entry, looked up): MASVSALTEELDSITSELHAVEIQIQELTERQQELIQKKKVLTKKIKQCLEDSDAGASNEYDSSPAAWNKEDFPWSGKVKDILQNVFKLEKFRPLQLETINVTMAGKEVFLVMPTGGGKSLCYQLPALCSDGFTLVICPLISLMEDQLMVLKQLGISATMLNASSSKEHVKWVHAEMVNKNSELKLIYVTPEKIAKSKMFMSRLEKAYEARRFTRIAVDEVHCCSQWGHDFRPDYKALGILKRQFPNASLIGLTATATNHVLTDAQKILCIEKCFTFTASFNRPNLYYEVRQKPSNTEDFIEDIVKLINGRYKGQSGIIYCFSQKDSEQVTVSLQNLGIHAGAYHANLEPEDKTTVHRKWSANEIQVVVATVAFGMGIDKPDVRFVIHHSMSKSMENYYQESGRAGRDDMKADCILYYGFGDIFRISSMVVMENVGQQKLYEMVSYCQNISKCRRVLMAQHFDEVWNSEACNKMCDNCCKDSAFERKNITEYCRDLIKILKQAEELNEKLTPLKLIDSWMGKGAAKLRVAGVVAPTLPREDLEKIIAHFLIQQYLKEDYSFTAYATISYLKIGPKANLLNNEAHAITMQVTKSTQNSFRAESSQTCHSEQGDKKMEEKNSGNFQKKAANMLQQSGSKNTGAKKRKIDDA

SMILES	Potency
C[C@@]1(C2CCCC2)Cc2cc(OCC(=O)O)c(Cl)c(Cl)c2C1=O	inactive
CCCCCC(O)CCCC(=O)O (stereo not given)	inactive
CC1C(=O)N(C)C(=O)c2nc[nH]c21 (stereo not given)	inactive
NC(=Nc1ccccc1)NC(=O)c1nc(Cl)c(N)nc1N	inactive
CC[C@H](NC(=O)c1c(C)c(-c2ccccc2)nc2ccccc12)c1ccccc1	inactive
O=C(O)c1cccnc1C(=O)O	inactive
N=C(N)SCCc1cnc[nH]1	inactive
NC1CCN(O)C1=O (stereo not given)	inactive
C=CCn1c(=O)c2c(nc(-c3ccc(S(=O)(=O)O)cc3)n2C)n(C)c1=O	inactive
COC(=O)C1=C(C)NC(C)=C([N+](=O)[O-])C1c1ccccc1C(F)(F)F (stereo not given)	inactive
Oc1ccc(Cn2cc[nH]c2=S)cc1	inactive
O=c1[nH]c(=O)c2nc3ccccc3nc2[nH]1	inactive
CN1CCCC1CCOC(C)(c1ccccc1)c1ccc(Cl)cc1 (stereo not given)	inactive
Cc1ccc([N+](=O)[O-])cc1S(=O)(=O)N(C)C	inactive
N[C@@H](Cc1c[nH]c2ccccc12)C(=O)O	inactive
C[C@H](NC(=O)/C(C#N)=C/c1ccc(O)c(O)c1)c1ccccc1	inactive
O=C(O)C1CCCNC1 (stereo not given)	inactive
CCCn1c(=O)c2[nH]c(C3CCCC3)nc2n(CCC)c1=O	inactive
COc1ccc(C(=O)NCc2cccnc2)cc1C(=O)NCc1cccnc1	inactive
O=C1OC(=O)C2C3CCC(O3)C12 (stereo not given)	inactive

SMILES	Potency
COC(=O)[C@H](NC(=O)c1cc(-c2ccccc2)nc2ccccc12)c1ccccc1	inactive
CC(=O)C(C)=O	inactive
COc1ccccc1N1CCN(CCCCNC(=O)c2ccc3ccccc3c2)CC1	inactive
C#CC(N)CCC(=O)O (stereo not given)	inactive
COc1ccc2c(c1)c(CC(=O)O)c(C)n2Cc1ccc(Cl)cc1	inactive
Cn1c(=O)[nH]c2ncn(C)c2c1=O	inactive
CC[C@@H]1Cc2cc(O)ccc2C2=C1c1ccc(O)cc1C[C@H]2CC	inactive
NCCS(=O)O	inactive
[Li+]	inactive
CCCOC(=O)c1c(-c2ccccc2)nc(CC)c(C(=O)SCC)c1CCC	inactive
NS(=O)(=O)c1cccc2c1c([N+](=O)[O-])cc1nc(O)c(O)nc12	inactive
CC(N)(Cc1ccc(O)cc1)C(=O)O (stereo not given)	11.2 µM (active)
Nn1nnc2ccccc21	inactive
CC(=O)[C@H]1CCC2C3CC=C4C[C@@H](OS(=O)(=O)O)CC[C@]4(C)C3CC[C@@]21C (stereo not given in full)	inactive
CCN(c1nc(N)c(C(=O)N=C(N)N)nc1Cl)C(C)C	inactive
CCC(=O)N1CCN(C(=O)c2ccccc2)CC1	inactive
CCC1(O)CC2CN(CCc3c([nH]c4ccccc34)[C@@](C(=O)OC)(c3cc4c(cc3OC)N(C=O)C3[C@]45CCN4CC=C[C@@](CC)([C@@H](OC(C)=O)[C@]3(O)C(=O)OC)[C@H]45)C2)C1 (stereo not given in full)	inactive
CN1CCN(c2nc3cc(C(F)(F)F)ccc3n3cccc23)CC1	inactive
CCCCC[C@H](CC(=O)NO)C(=O)N[C@H](C(=O)N1CCC[C@H]1CO)C(C)C	inactive
Fc1ccc(CN(C2=NCCN2)c2c(Cl)cccc2Cl)cc1	inactive
